Results from ChEMBL document CHEMBL3988442, “University of Dundee, Small-Polar-MMV Screening Library” (2021).
For some of these results: Potency and affinity values are given separately.

Legend:
Design in all cases: scale not given: direction of the effect not stated beside the values
[1] = biological target: Protein translocase subunit SecA (Escherichia coli (strain K12)) (UniProt P10408); assay: Assay to Identify E. coli SecA ATPase Inhibitors; format: functional; conditions: 30 µM
[2] = biological target: T1, Ubiquitin-activating enzyme e1, putative (Leishmania donovani (strain BPK282A1)) (UniProt E9BSI1); assay: Leishmania donovani Ubiquitin Activating Enzyme (LdE1); format: functional; conditions: 30 µM
T1 sequence (whole entry): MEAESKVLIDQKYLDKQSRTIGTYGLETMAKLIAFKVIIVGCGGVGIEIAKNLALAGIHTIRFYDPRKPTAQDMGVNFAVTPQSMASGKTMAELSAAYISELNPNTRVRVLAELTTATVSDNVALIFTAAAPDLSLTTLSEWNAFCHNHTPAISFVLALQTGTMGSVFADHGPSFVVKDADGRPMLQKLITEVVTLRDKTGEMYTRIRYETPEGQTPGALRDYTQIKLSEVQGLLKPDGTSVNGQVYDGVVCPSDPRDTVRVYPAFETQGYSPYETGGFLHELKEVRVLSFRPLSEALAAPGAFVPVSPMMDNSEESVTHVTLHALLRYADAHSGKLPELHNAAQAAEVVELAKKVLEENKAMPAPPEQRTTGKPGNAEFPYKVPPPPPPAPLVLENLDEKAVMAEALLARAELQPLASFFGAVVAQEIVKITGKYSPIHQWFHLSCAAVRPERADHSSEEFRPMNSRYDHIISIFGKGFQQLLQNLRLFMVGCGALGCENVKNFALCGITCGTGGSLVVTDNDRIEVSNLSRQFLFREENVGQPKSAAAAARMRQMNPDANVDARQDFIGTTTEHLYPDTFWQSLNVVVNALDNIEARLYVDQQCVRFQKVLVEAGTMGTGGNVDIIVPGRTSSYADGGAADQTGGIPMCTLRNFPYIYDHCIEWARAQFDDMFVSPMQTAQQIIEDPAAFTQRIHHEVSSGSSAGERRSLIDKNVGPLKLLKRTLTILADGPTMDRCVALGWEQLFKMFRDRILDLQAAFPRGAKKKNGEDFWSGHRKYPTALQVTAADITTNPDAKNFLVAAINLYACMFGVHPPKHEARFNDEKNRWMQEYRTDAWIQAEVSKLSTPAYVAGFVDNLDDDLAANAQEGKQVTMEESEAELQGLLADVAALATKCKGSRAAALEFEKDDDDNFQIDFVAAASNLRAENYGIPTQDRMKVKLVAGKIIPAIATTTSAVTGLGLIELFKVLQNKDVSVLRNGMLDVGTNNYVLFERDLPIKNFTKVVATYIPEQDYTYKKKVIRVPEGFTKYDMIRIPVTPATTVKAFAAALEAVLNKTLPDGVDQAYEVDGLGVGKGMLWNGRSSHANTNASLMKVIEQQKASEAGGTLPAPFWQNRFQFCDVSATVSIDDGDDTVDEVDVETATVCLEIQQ

[3] = biological target: AMP-activated protein kinase, AMPK (Homo sapiens) (UniProt P54646+O43741+P54619+Q9UGJ0+Q9Y478+Q13131+Q9UGI9); assay: AMP-dependent Kinase enzyme assay. An in vitro enzyme assay that detects ADP turnover that is directly proportional to AMPK activity. This uses naive AMPK that is activated during the assay with MK-8722; format: functional; conditions: 30 µM
[4] = biological target: Sialic acid-binding Ig-like lectin 9 (Homo sapiens) (UniProt Q9Y336); assay: Hs-Siglec9 ALPHAscreen SOP 20170721; conditions: 10 µM
Sequence of Sialic acid-binding Ig-like lectin 9 (Homo sapiens) (Q9Y336 whole entry): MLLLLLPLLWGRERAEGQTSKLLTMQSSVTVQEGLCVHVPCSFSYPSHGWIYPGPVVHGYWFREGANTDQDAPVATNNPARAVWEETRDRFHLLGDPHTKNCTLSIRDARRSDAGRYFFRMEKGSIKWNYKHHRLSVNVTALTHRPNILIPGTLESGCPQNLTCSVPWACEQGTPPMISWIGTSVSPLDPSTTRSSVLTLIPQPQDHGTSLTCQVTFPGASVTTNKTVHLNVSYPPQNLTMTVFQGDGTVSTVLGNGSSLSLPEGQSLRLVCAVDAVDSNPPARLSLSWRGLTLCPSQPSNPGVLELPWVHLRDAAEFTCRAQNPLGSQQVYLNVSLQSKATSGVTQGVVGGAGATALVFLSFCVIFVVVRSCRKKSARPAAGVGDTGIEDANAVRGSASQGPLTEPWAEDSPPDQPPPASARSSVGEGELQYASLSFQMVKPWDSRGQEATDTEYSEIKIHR

Trypanosoma cruzi = assay: Trypanosoma cruzi phosphomannomutase and mannose-1-phosphate guanylyltransferase assay; format: functional; conditions: 10 µM
[5] = biological target: T2, Arginase-2, mitochondrial (Homo sapiens) (UniProt P78540); assay: in vitro enzyme assay to detect the production of urea directly proportional to the activity of Arginase II; format: functional; conditions: 33.3 µM; also: in the data most compounds retested in dose-response had high values
T2 sequence (whole entry): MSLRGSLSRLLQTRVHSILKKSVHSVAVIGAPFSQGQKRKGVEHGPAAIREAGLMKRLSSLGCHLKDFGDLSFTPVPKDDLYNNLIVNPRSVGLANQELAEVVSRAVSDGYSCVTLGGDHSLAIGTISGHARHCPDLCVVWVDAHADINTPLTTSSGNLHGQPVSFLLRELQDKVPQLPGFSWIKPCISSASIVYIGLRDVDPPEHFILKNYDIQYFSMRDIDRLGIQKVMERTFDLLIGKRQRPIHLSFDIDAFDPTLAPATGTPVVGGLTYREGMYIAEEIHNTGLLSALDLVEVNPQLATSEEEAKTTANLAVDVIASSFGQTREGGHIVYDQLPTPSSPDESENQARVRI

[6] = biological target: T3, Proteasome subunit beta (Trypanosoma cruzi) (UniProt O96673); assay: Trypanosoma cruzi proteasome chymotrypsin-like activity (TcProtChymo) assay.; also: in the data most compounds retested in dose-response had high values; format: functional; conditions: 9.37 µM
T3 sequence (whole entry): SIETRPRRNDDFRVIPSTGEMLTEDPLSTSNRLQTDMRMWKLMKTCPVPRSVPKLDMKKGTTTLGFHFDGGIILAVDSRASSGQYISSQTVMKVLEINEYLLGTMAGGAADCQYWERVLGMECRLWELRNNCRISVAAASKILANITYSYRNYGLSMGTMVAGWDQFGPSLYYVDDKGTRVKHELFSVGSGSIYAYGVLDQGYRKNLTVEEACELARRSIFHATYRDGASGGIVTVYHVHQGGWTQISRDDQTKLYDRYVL

Homo sapiens = species on record: Homo sapiens; assay: To identify inhibition of the IFN signalling (Jak-Stat) pathway via expression of an eGFP reporter gene under the control of an IFN-stimulated response element (ISRE) containing MxA promoter.; format: functional; conditions: 30 µM
[7] = biological target: T4, Tyrosyl-tRNA synthetase, putative (Trypanosoma cruzi (strain CL Brener)) (UniProt Q4DSP6); assay: Trypanosoma cruzi tyrosyl tRNA synthetase (TcYRS) _High Tyrosine SOP; format: functional; conditions: 30 µM; also: in the data most compounds retested in dose-response had high values
T4 sequence (whole entry): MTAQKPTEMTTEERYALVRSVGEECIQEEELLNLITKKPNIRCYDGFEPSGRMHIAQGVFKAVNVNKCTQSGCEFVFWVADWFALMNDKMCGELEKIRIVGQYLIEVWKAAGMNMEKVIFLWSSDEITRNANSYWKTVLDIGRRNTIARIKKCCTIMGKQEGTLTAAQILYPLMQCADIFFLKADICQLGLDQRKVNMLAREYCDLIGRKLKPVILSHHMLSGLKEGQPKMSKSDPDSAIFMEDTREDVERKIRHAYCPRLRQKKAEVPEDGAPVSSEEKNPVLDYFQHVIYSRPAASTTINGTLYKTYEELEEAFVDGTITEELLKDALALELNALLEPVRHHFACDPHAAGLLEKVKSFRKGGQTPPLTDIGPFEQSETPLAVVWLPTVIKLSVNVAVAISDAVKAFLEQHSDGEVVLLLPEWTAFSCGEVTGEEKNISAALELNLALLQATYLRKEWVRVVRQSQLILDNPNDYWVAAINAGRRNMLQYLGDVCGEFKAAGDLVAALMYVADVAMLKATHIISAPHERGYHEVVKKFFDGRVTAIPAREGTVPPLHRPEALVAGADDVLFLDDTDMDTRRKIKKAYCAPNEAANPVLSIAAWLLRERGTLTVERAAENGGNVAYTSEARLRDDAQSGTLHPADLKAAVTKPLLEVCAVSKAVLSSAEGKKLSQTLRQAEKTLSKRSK

[8] = biological target: T4, Tyrosyl-tRNA synthetase, putative (Trypanosoma cruzi (strain CL Brener)); assay: Trypanosoma cruzi tyrosyl tRNA synthetase (TcYRS) SOP; format: functional; conditions: 30 µM
[9] = biological target: Chromo domain-containing protein 1 (Saccharomyces cerevisiae (strain ATCC 204508 / S288c) (Baker's yeast)) (UniProt P32657); assay: ScCHD-1 Enzyme Inhibition Assay; format: functional; conditions: 30 µM; also: in the data most compounds retested in dose-response had high values
Sequence of Chromo domain-containing protein 1 (Saccharomyces cerevisiae (strain ATCC 204508 / S288c) (Baker's yeast)) (P32657 whole entry, the tested form may be a part): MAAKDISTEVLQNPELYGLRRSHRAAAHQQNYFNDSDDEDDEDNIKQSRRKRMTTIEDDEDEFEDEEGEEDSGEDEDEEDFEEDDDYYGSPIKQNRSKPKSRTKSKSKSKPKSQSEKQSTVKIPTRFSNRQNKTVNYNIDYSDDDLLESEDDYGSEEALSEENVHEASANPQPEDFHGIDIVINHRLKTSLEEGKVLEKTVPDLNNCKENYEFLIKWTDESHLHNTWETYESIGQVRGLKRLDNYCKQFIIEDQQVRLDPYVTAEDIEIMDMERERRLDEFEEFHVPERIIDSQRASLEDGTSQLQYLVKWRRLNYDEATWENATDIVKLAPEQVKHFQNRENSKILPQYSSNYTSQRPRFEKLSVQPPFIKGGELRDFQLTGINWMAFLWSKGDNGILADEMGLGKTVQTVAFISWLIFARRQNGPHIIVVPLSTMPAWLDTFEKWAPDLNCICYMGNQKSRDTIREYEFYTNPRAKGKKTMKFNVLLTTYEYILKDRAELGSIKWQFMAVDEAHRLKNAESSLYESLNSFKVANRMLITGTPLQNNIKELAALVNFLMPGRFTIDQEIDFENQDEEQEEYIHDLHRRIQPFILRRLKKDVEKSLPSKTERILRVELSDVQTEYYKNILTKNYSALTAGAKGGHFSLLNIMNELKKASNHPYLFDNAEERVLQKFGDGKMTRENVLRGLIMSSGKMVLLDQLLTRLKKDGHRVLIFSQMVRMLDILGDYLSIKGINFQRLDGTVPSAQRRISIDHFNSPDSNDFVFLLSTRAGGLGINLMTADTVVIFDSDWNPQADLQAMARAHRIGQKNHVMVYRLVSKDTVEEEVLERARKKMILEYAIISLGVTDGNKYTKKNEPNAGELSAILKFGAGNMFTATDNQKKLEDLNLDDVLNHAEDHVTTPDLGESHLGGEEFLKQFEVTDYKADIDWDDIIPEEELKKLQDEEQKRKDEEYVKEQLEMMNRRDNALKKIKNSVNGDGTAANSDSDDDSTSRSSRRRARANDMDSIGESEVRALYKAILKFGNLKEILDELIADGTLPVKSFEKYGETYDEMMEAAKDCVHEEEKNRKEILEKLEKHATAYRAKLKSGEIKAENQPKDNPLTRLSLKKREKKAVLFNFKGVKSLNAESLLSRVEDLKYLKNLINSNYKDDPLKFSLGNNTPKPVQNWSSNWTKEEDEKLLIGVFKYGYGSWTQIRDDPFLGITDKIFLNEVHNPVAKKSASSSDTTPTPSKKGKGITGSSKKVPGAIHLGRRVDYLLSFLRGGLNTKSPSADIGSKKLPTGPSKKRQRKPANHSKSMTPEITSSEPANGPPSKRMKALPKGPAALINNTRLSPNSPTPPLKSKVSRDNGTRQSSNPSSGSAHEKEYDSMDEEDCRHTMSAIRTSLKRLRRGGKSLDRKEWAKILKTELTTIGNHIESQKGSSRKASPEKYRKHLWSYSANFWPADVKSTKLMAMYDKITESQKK

Sequence of Protein translocase subunit SecA (Escherichia coli (strain K12)) (P10408 whole entry): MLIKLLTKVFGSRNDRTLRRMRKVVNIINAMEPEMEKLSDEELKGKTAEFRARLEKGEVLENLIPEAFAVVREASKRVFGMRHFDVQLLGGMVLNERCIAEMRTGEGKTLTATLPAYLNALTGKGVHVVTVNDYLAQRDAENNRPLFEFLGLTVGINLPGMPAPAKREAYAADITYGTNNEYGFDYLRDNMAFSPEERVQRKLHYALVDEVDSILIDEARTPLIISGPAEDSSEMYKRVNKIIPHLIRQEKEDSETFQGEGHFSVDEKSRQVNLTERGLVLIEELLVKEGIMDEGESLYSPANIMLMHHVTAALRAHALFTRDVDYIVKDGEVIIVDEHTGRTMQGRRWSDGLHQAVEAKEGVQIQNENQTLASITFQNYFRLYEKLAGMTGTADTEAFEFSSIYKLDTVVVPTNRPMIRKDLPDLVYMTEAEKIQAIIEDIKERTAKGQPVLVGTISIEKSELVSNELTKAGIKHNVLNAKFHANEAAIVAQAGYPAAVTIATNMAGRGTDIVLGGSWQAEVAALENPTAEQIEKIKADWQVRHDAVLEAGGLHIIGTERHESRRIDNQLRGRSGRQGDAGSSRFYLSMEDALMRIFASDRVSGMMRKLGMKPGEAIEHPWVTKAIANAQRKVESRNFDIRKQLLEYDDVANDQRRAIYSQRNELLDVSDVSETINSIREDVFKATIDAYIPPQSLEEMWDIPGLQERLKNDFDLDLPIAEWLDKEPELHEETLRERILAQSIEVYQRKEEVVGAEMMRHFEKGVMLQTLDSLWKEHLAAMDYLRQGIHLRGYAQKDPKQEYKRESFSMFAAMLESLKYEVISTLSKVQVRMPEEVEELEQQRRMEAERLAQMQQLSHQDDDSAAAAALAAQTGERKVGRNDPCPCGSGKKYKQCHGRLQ

SMILES	Percent Effect [1]	Percent Effect [2]	Percent Effect [3]	Percent Effect [4]	Percent Effect (Trypanosoma cruzi)	Percent Effect [5]	Percent Effect [6]	Percent Effect (Homo sapiens)	Percent Effect [7]	Percent Effect [8]	Percent Effect [9]
CCOCc1ncn2c1CN(C(=O)Nc1cccc(C)c1)CC2	-0.857%	-173%	3.58%	1.03%	-2.54%	0.417%	9.21%	2.31%	12.9%	13.4%	1.64%
O=C(c1ccccn1)N1CCCC(c2nccn2CC2CCC2)C1 (stereo not drawn)	-7.93%	0%	-15.1%	2.39%	-2.35%	-2.27%	3.37%	7.95%	0%	0%	-2.91%
Cc1ccc(N2CCCC3(COCCN(c4nccs4)C3)C2)nn1 (stereo not drawn)	0.955%	0%	-4.27%	3.78%	1.79%	1.2%	11.7%	-6.58%	5.21%	3.7%	-1.92%
Cc1c[nH]cc1C(=O)N1CCN(Cc2nc(C(C)C)no2)CC1	-5.12%	8.11%	-5.14%	9.52%	-3.81%	-2.77%	-3.05%	17.2%	2.97%	11%	1.56%
O=C(NCc1cccc2cccnc12)N1CCC(n2cncn2)CC1	-2.83%	6.33%	9.77%	5.48%	-5.03%	2.37%	-0.515%	12.1%	9.38%	7.59%	-4.9%
O=C(Cn1cccn1)NCC1(c2ccccc2)CC1	-4.9%	2.6%	0.192%	-7.24%	-2.25%	2.74%	-1.86%	23.2%	-0.952%	-2.35%	-6.03%
NC(=O)C1CCN(C(=O)Cn2nc(-c3ccccc3)oc2=O)C1 (stereo not drawn)	-4.97%	7.79%	1.04%	8.76%	2.46%	-13.8%	8.82%	-30.7%	2.15%	13.6%	-0.676%
CC(C)c1cc(NC(=O)CN2CCCC2Cn2cccn2)on1 (stereo not drawn)	-5.87%	5.26%	-3.45%	-1.04%	-1.59%	3.24%	-0.761%	15.3%	7.39%	6.17%	9.14%
